# Pf Dd2 inh: qHTS Primary assay for Inhibitors of Plasmodium falciparum Dd2 growth in vitro; P. falciparum Dd2 growth, SYBR Green, 72 h; Potency, µM (top dose mostly 28.9 µM), without a hit: at the top dose activity, negative = inhibition, most hits filed as inhibitors; 120,000 tested, 4.3% active; active = well fitted inhibition curve with a large enough effect;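 note: plate controls were DMSO vehicle for no effect and reference drug for full effect; nearly all actives have a fitted effect of over 65% in size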
#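 Readout: SYBR Green fluorescence, 485 nm excitation, 535 nm emission, after ~16 h lysis at 37C. Before that, Dd2-infected red cells (2.5% hematocrit) grew 72 h with compound, 29 uM top final concentration.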
# Numbers without * were called inactive; i = inactive; [ ] = another dose, or the depositor's remark. This excerpt belongs to a sample that is enriched for hits. Potency is the fitted concentration of half-maximal effect.
SMILES,Pf Dd2 inh
O=C(N[C@H]1CCN2C(=O)c3cc(-c4ccccc4F)ccc3NC(=O)[C@H]12)c1cnccn1,5.6µM*
CC(C)(C)CC(=O)Nc1ccc([C@@H](O)[C@H]2COCC(=O)N2CCCc2ccccc2)cc1,i
c1ccc(OCc2cc(CC3(NCc4cccc5c4OCO5)COC3)no2)cc1,i
CCCC(=O)N1CCc2cc(OC)c(OC)cc2C1COc1ccc2c(C)cc(=O)oc2c1 (configuration not stated),7.1µM*
CNC(=O)c1cccc(-c2cnc(Nc3ccc(Cl)cn3)c3c2CCO3)c1,i
CC(=O)Nc1cccc(C(=O)N2CCC(n3cc(-c4nc(-c5ccccc5)no4)nn3)C2)c1 (configuration not stated),4.5µM*
COc1ccc(-c2noc(-c3nc(-c4ccccc4F)no3)n2)cc1OC,22%
Cn1cc([C@@H](NC(=O)CCc2ccsc2)C2CC(O)C2)cn1 (some centres not stated),-9%
CCn1c(CN2CCOCC2)nc2cc(NC(=O)c3ccc([N+](=O)[O-])cc3)ccc21,-2%
CN(Cc1ccccc1)C(=O)[C@H]1O[C@H](CCN2CCN(c3ccccc3)CC2)CC[C@@H]1O,4.5µM*
CCCCN1C(=O)c2[nH]nc(-c3ccccc3O)c2C1c1ccc(OCc2ccccc2)c(OC)c1 (configuration not stated),11µM*
COc1ccccc1N1CCN([C@H]2[C@@H]3OC[C@@H](O3)[C@@H](NCc3ccc(N(C)C)cc3)[C@@H]2O)CC1,-3%
CC(=O)N1CCC2(CC1)CC(N(Cc1ccc(F)cc1)C1CC1)CCO2 (configuration not stated),9%
CC1=C[C@@H](CNC(=O)CC(C)(C)CC(=O)O)[C@H](C(C)C)C[C@H]1Cc1nc2c(C)cccc2[nH]1,-24%
COc1cccc(OC)c1CN1CC[C@@H]2CN(S(C)(=O)=O)[C@@H]2C1,i
OC1CC(c2cc(NCCOCc3ccc(Cl)cc3)ncn2)C1 (configuration not stated),-18%
Cc1cccc(Nc2nnc(-c3ccc(C)c(S(=O)(=O)NCC4CCCO4)c3)c3ccccc23)c1 (configuration not stated),4.5µM*
CCCCNC(=O)Cc1csc2nc(C)c(-c3cc(C)n(-c4ccccc4CC)n3)c(=O)n12,-9%
Cc1noc([C@@H]2CN(C(=O)c3cc(C)oc3C)C[C@H]2CO)n1,-14%
O=c1oc2c3c(ccc2c2ccccc12)OCN(Cc1cccc(Cl)c1)C3,10µM*
NC(c1ccccc1)c1nnc2n1CCN(C(=O)N1CCCC1)C2 (configuration not stated),51%
Cc1c(CN2CCC(O)(c3ccccc3)[C@H](N3CCCC3)C2)cnn1C (some centres not stated),0.45µM*
O=C(NCc1ccc(F)cc1)c1cc(C2CC2)nc2onc(C3CCCN3)c12 (configuration not stated),-12%
COc1ccc(CCC(=O)N2CCCN(C)c3ccccc32)cc1,-15%
O=C1CC(c2ccccc2)N(C(=O)CNC(=O)Cn2c(=O)oc3ccccc32)CCCCCCN1 (configuration not stated),10µM*
SMILES,Pf Dd2 inh
O=C(NCC1CCCCC1)C1(CCO)CCN(c2ncccn2)C1 (configuration not stated),9%
CCOc1ccc(-c2nnc(SCC(=O)NC3CCCC3)nc2-c2ccc(OCC)c(OC)c2)cc1OC,91%
COc1cccc(N2CC(C(=O)N3CCC(C#N)CC3)NC2=O)c1 (configuration not stated),-5%[44.1 µM]
COc1ccc(CCc2nc3nccc(-c4ccccc4)n3n2)cc1OC,-21%
O=C(NCc1ccco1)C1CCc2nc(N3CCN(C(=O)C4CCC4)CC3)sc2C1 (configuration not stated),i
CC[C@H]1CN(C(=O)Nc2cccc(OC)c2)CC[C@H]1CC(=O)NCc1cccnc1,1%[44.1 µM]
COc1cc2c(cc1OC)C(CNC(=O)c1ccc(C)cc1)N(C(=O)NC(C)C)CC2 (configuration not stated),-2%
CC(=O)N(C[C@H]1O[C@@H](CC(=O)NC(C)C)[C@H](O)[C@@H]1O)C[C@H]1O[C@@H](CC(=O)NC(C)C)[C@H](O)[C@@H]1O,21%
CC(C)c1noc(-c2cccn3c(CNC(=O)c4c(F)cccc4F)nnc23)n1,-17%
C=Cc1cccc(-c2nccn2-c2cccc(CN)c2)c1,-28%
COc1nccnc1NC1CCN(C(=O)Cc2c(C)noc2C)CC1,i[5.79 µM]
CCc1ccc(C(=O)c2cnc3ccc(F)cc3c2S(=O)(=O)c2ccccc2)cc1,11µM*
Cc1ccc(NC(=O)c2cc(S(=O)(=O)N3CCCc4ccccc43)ccc2F)cc1F,-23%
O=C1N[C@@H]2CCN(S(=O)(=O)c3cccc(F)c3)[C@@H]2C(=O)N1c1ccc(F)cc1,2%[44.1 µM]
COc1ccccc1-c1[nH]nc2ncc(-c3ccccc3C)nc12,13µM*
COc1ccc(-c2noc(CN3CCN(c4cccc(Cl)c4)CC3)n2)cc1,17%
O=C1NC(=NC2CCCC2)C2(CCN([S+](=O)([O-])c3cccc(C(F)(F)F)c3)C2)N1c1cc(F)cc(F)c1 (configuration not stated),14%
CCC1c2nccn2CCCN1C(=O)Cn1cccn1 (configuration not stated),21%
Cc1cc2c(c(=O)n(-c3ccc(F)cc3)c(=O)n2CC(=O)Nc2cc(F)ccc2F)n1C,i
CC1=C[C@@H](CNC(=O)C(C)(C)C)[C@H](C(C)C)C[C@H]1Cc1nnc(-c2ccncc2)o1,-10%[44.1 µM]
Cc1ccccc1-c1nc(-c2c(C)noc2C)cc2cc(CN(C)C)oc12,-9%[44.1 µM]
COC(=O)[C@@H]1Cc2c([nH]c3ccccc23)[C@H]2C[C@H](NCCN3CCOCC3)C[C@@H](c3ccc(F)cc3)N21,11µM*
O=C(Cn1nc2n(c1=O)CCCC2)Nc1ccc(F)c(Cl)c1,31%
O=C(c1ccccc1)N1CCCC2(C1)C(=NC1CCCCC1)NC(=O)N2c1cc(F)cc(F)c1 (configuration not stated),3%
Cn1cnc(C(=O)N2C[C@@H](COc3ccccc3)[C@H](C(N)=O)C2)c1,2%
SMILES,Pf Dd2 inh
O=C(CSc1nc2ccccc2nc1Cc1ccccc1)N1CCN(c2ccccc2)CC1,44%
CC(C)NC(=O)CC1Sc2ncccc2N(C)C1=O (configuration not stated),3%
C[C@@H]1CN(C(=O)c2cccc(N3CCCC3=O)c2)C[C@@]1(O)C1CCC1,i
CCc1ncc2c(N3CC4CCC(C3)N4CC(F)(F)F)nc3ccccc3n12,3.2µM*
NC1CCC(NC(=O)C2CCCN(C3CCN(CCc4ccccc4)CC3)C2)CC1 (configuration not stated),13%
O=C1CC2CCN(Cc3ccc(F)c(F)c3F)CC2CCN1 (configuration not stated),19%
COCCOCc1nc(C2CCCCN2C(=O)Nc2ccc(OC)c(F)c2)no1 (configuration not stated),11%
Cc1ccc(-c2nnc(C3CN(C(=O)c4cccc(Cl)c4)CC34CCOCC4)o2)cc1 (configuration not stated),i
O=C(Nc1ccc2oc(-c3cccc4c(Br)cccc34)nc2c1)c1cccc(Cl)c1,i
O=C(NCc1ccc(N2CCOCC2)cc1)C1CCN(c2cnc3nccnc3c2)CC1,i
COc1ccc(Nc2ccc3nnc(-c4ccccn4)n3n2)cc1,i
CN1C(=O)c2cccn2CC1C(=O)NCc1cc(F)ccc1F (configuration not stated),i
OC1CC(c2cc(NCC3(c4ccccc4)CCOCC3)ncn2)C1 (configuration not stated),-7%
O=C1CN(C(=O)c2ccc(S(=O)(=O)N3CCCC3)cc2)C(c2ccccc2)c2cc(F)ccc2N1 (configuration not stated),-3%

# From PubChem
